# Reference: the supplement of paper PMC3334620
# Whole data set: some 33,000 sequences, median “E-score (-0.5 to 0.5)” near -0.01, cut for the highest 2% near 0.26. The list comes from a sample in which the highest values are over-represented; it also holds similar and randomly drawn sequences.
# Target: Ste12 (UniProt P13574)
# Assay: PBM E-score (8-mer binding enrichment) (E-score (-0.5 to 0.5)); higher = stronger / more preferred TF binding
# Conditions: protein concentration: 200 nM; construct: GST-DNA-binding domain
# Method in brief: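 GST-tagged yeast TFs (full-length or DNA-binding domain) were made by PURExpress in vitro transcription/translation and applied at about 100-200 nM to universal all-10-mer Agilent arrays. The arrays were made double-stranded by primer extension, on fresh or once-stripped slides. Bound protein was detected with fluorescent anti-GST, and scans were normalised with masliner. Each ungapped eight-base word, pooled with its reverse complement, received an E-score (modified Wilcoxon-Mann-Whitney statistic) from the Universal PBM Analysis Suite.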
# Chain of UniProt P13574 (P13574 whole entry): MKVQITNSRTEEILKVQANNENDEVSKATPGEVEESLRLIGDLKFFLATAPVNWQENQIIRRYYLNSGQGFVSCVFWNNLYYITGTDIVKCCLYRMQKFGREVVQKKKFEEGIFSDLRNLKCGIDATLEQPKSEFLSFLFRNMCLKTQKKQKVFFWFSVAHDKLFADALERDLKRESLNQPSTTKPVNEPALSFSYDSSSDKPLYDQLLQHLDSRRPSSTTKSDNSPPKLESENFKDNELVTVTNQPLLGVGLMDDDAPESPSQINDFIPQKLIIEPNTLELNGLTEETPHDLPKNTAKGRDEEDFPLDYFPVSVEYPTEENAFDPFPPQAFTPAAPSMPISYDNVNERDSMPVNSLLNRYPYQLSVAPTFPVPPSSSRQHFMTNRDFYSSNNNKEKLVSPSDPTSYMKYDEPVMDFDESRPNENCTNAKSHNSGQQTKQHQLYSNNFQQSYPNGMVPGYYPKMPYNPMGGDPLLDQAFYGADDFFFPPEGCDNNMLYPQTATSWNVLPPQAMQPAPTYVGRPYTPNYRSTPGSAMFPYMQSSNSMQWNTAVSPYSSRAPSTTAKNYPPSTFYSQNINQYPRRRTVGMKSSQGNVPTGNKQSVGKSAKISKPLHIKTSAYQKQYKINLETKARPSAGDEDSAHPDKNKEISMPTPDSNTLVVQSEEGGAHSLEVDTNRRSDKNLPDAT
row,Sequence,PBM E-score
1,ACTATTAC,0.0443
2,GACTCACA,-0.201
3,CAACAGAC,-0.018
4,TATAAAGA,0.0307
5,GTGTTTGA,0.301
6,CTTTAGTC,-0.0859
7,CGGGAGTC,-0.12
8,TGAAAACA,0.162
9,TCAAAAAA,0.32
10,CTCTGAAC,-0.092
11,CATTTAAC,0.212
12,CTAAAAGA,0.0876
13,GAAACGAC,0.317
14,GAAAATTA,0.206
15,AATGAACC,0.105
16,TCCAAAGA,0.0392
17,AGACCACG,-0.255
18,CGTTTCCA,0.301
19,CGAGGGGA,0.0767
20,GTATAAAA,0.241
21,CGTAAACA,0.186
22,CTGAAAAC,0.0248
23,ATATTATC,0.181
24,AAAGGTTC,-0.154
25,ACCGCCCC,0.348

row,Sequence,PBM E-score
1,ATGTTTTC,0.172
2,ATCTGATG,0.109
3,GGTAACAA,0.264
4,AACACTGG,-0.00819
5,CAATGAAA,0.258
6,AATTTTCA,0.165
7,GATATAAA,0.0834
8,CGACCGTC,-0.173
9,ATTTTATA,0.199
10,GTGTTTTA,0.405
11,TCCACAAA,0.14
12,AGTGTTTC,0.332
13,AATATAAG,0.198
14,AAACATCC,0.249
15,AACAAAGC,0.294
16,CCCGCCCA,0.332
17,CGCTCAAC,-0.108
18,GAAATGAA,0.331
19,GCCAGGTA,-0.127
20,GGTTGAAA,0.292
21,GCCCCACC,0.266
22,CTTTCAAA,0.246
23,CTTGGCTA,0.0252
24,CCCATACG,-0.123
25,CAACTTAA,0.0143

row,Sequence,PBM E-score
1,CTTGAGTA,-0.208
2,AAATGCAC,-0.00999
3,TACCAGAA,0.253
4,CTGTGGTA,-0.0102
5,TAACGTAA,0.191
6,ATTTTTAC,0.207
7,CTGTAACC,0.183
8,CATTGTGG,0.0722
9,GTTCGCTA,-0.0318
10,CGGAAAAC,0.0342
11,ATTTGTTA,0.274
12,GTCCAAAC,0.0248
13,AAAAACAT,0.241
14,AGCCCCTC,-0.00471
15,GGGGTTCA,-0.0134
16,AAACAAAA,0.225
17,CCTGAAAC,0.487
18,AACAATAA,0.301
19,ATGATACG,0.25
20,GATCCCCA,0.0544
21,CAAGTTTC,0.254
22,CGGTTTCA,0.452
23,AGCATCTG,-0.159
24,CAATCGAA,-0.021
25,ACTCGAAT,-0.144

row,Sequence,PBM E-score
1,ACAACAAA,0.152
2,GCGCCGGA,-0.0097
3,GGCTTTAA,0.0191
4,ATAAAAAG,0.315
5,GTTTGTTA,0.169
6,CGTGTTGC,0.0401
7,CTATATAA,0.174
8,AGGAAACA,0.19
9,AGATGGCT,-0.0505
10,CACCGCCC,0.27
11,GCGTTCTA,-0.0704
12,GAAATTAC,0.176
13,ACCCCTCC,0.229
14,CCCGATAG,0.0566
15,AAACATCA,0.328
16,ACTAGGTG,-0.199
17,ATAGCAGA,-0.0552
18,TCAGTCAA,-0.0289
19,GATGAAAC,0.494
20,CTCGATAC,0.155
21,CCATGGCG,-0.0357
22,GCTGGCCA,-0.00597
23,AGCGGCTC,-0.0004
24,CACCGCCA,0.0129
25,AATTTTTC,0.181

row,Sequence,PBM E-score
1,CCCCCCCG,-0.257
2,AAGTTCGT,-0.226
3,CCCGCCAC,0.213
4,AGAAATTG,0.209
5,ATTTTTGC,0.236
6,TACAGACA,0.0984
7,CTTATAAA,0.223
8,CTTAATAC,0.207
9,AACTATTA,0.0788
10,AATGAATT,0.133
11,ATCAAAAG,0.0655
12,AGGGAGGG,0.305
13,AATAAACC,0.269
14,AACTTAAA,0.186
15,CAAACGTC,0.0704
16,ACTTTGAC,-0.101
17,CCATGAAG,-0.0229
18,ATTTTGTG,0.281
19,GAAATATA,0.284
20,CGCGCGCC,0.157
21,CGGATGAG,-0.11
22,ACAACCAA,0.0252
23,AGAGCCCC,-0.201
24,GGGACACA,0.17
25,AGCATAAC,-0.00864

row,Sequence,PBM E-score
1,CAGTTACA,0.0929
2,ACCACCCG,-0.106
3,CTGGGCAA,-0.0128
4,CTTGCGAC,-0.128
5,GGATAAAC,0.135
6,ACATAGGA,-0.0111
7,CGGAAAAG,0.0439
8,ACTACCTA,-0.242
9,AAGGTTCT,0.0379
10,TAGAGAAA,0.0197
11,CGAGGCCG,-0.158
12,CGTTAAAG,0.0915
13,TGATAAAA,0.266
14,TATAACAA,0.215
15,ACTTTAAC,0.162
16,AGGGCGGA,-0.248
17,AATGAAGC,-0.0558
18,ATCCCCTA,-0.0687
19,GATCAACA,-0.0858
20,CAATGATA,0.074
21,ACACAAAA,0.26
22,AACAGTAT,0.108
23,CAAGACTG,-0.101
24,AATTCATG,0.255
25,TTCTGAAA,0.365

row,Sequence,PBM E-score
1,GATGGGCA,-0.0542
2,AGCGCTAT,0.0744
3,CCCGAAAC,0.303
4,GATGAGTA,0.0183
5,ATTTATTC,0.121
6,TGTACAAA,0.0309
7,AACTATGG,-0.0761
8,GGGATAAA,0.271
9,TACTTCAA,0.0645
10,ACGGAGGC,-0.187
11,CAAATAAG,0.0883
12,TGGTGACA,0.048
13,GTGTAAGA,0.058
14,ACCTTAGT,-0.137
15,CTTGTTTA,0.0423
16,ATGAAAAG,-0.0787
17,AGTAGAAA,0.297
18,CATCCAGA,-0.00655
19,AGGCGGGA,0.0721
20,CCCATCAG,-0.193
21,AATTGAAT,0.131
22,AGTAAAAT,0.122
23,TAAAAGCA,0.172
24,CACTATTC,0.0168
25,GATGCAAC,-0.0126

row,Sequence,PBM E-score
1,AAAACGTC,0.134
2,GGCCCGAC,0.15
3,GGTTCAAA,0.195
4,ACCCAAAA,0.13
5,GTTTGCAA,0.186
6,CCGGTCTA,-0.191
7,ACATGAAG,0.091
8,GCATGAAA,0.318
9,CATTCATC,0.125
10,ACTATAAC,-0.0368
11,AGGGCTCC,-0.236
12,TTTATAAA,0.271
13,CCCTGTTC,-0.243
14,AATGGGCT,-0.092
15,TGGCATAA,0.307
16,ATCTGAAC,-0.0162
17,GATAAAAC,0.327
18,ATTGTGTA,0.274
19,CTATATAC,0.162
20,GCCACGAC,0.0374
21,CGATGAAG,0.0893
22,GCGTTTTA,0.352
23,AACAAACC,0.116
24,ATTGTTAG,0.0697
25,TAATATAA,0.287

row,Sequence,PBM E-score
1,CACCAAAA,0.216
2,AGTTTCCA,0.212
3,CCCCGCCC,0.347
4,ATCTCAAG,0.0665
5,CCAATCCG,0.281
6,AAATTTAA,0.289
7,ACTGAAAC,0.477
8,TGTTTTAA,0.364
9,CTGTTACA,0.378
10,TAACCCGA,-0.0489
11,CATGGTTC,0.19
12,CAGTAAGG,-0.0592
13,CATATAAA,0.0963
14,GTTATAAA,0.218
15,CAGACCCG,0.0234
16,CGGCGAGA,-0.167
17,AACAAGTT,0.154
18,AACATTTA,0.29
19,ACAGAATA,0.0915
20,CAGTTAGC,-0.218
21,AAAACGAA,0.237
22,ATTTCTAC,0.253
23,AAGAAACT,0.172
24,GCGGCAGA,-0.128
25,TAATGAAA,0.155

row,Sequence,PBM E-score
1,TGTAACAA,0.333
2,ATATAAAG,0.171
3,CATGGTGG,-0.0711
4,GAGCTCGC,-0.0349
5,GGGAAAAA,0.272
6,ACGTGAAA,0.323
7,TCAAACAA,0.266
8,ACCCAGGT,-0.218
9,GCAGAGGC,-0.185
10,CATTAATA,0.251
11,ATTTTTCA,0.222
12,GAACTTAA,0.115
13,AGAGAGGG,-0.255
14,CAGGGTAG,-0.114
15,AAACGTTA,0.0762
16,CGAGCCGA,-0.0584
17,AAAGTGGG,0.182
18,CATGAAAA,0.237
19,ACAAGCGG,0.106
20,CCCTTCAC,-0.0106
21,GGTTACAC,-0.0834
22,AGTTGACG,0.019
23,AGCCAGAC,-0.132
24,ACAATTTA,0.163
25,CGAGGTAG,-0.219

row,Sequence,PBM E-score
1,CTGAAGGA,-0.0367
2,TCTTAAAA,0.156
3,TTCTAAAA,0.292
4,CAACAACC,0.0311
5,ATATTAGA,0.0159
6,ATTAATAC,0.263
7,ACGGGTCT,-0.211
8,CAATCCCC,0.0988
9,ATAAACTA,0.211
10,ATTTGTTC,0.266
11,AGTGAACG,-0.109
12,CTCAACTC,0.141
13,ATGATACC,0.0159
14,AGTGTAGG,0.00693
15,CTAACAAA,0.0819
16,AATGGGAG,0.021
17,CCTTTAAA,0.0788
18,GAATTTAA,0.0395
19,ACATCTGA,-0.24
20,ATTGGGCG,-0.00653
21,CGATAAAA,0.171
22,GCGAAGAC,-0.141
23,ATTGTTTC,0.356
24,TTATAAAA,0.268
25,AATCAGAA,0.27

row,Sequence,PBM E-score
1,CTCCCAGA,-0.165
2,ACTCAAAA,0.165
3,AGGGCGGC,-0.0895
4,ATTATGAA,0.265
5,AATTGAAA,0.412
6,ATAGAAAC,0.189
7,AACCAAAA,0.324
8,AAACAAAG,0.233
9,ATCTGAAA,0.364
10,TAAATTGA,0.288
11,AAAAATTG,0.263
12,AAACACAG,0.118
13,ATATAGAT,0.179
14,TAAAACGA,0.134
15,AGTAAACA,0.0888
16,ACTATAAA,0.241
17,ATTACAAC,-0.0498
18,AGGAGTAA,-0.0677
19,ACCGCCGC,0.0865
20,TAAACTTA,0.168
21,ATCCCCTG,-0.157
22,AAACAAAT,0.28
23,AATCTCCA,-0.184
24,AGTTGTAA,0.068
25,TAAAACAA,0.261

row,Sequence,PBM E-score
1,CAAACATC,0.192
2,ATTTTACG,0.243
3,CGATCTTC,-0.0861
4,ATGCGCAT,0.0672
5,ACCAACAT,0.125
6,TCATGACA,0.178
7,TCGTTGCA,-0.0015
8,TATAAATA,0.228
9,AAAACAAG,0.104
10,AGGTTTAG,0.0936
11,GATAAAGA,0.0926
12,CATGAAAG,-0.00226
13,CACGTTTA,-0.00355
14,CAAAAATA,0.346
15,GGTATACA,-0.0232
16,CGCTGGTA,-0.118
17,ACCGCGCG,0.273
18,ATAATTTA,0.357
19,ATGTAACC,0.143
20,ATGTGAAA,0.202
21,GAGAGTAA,0.142
22,AATCCAGC,-0.221
23,CTCCCCTC,0.28
24,ATTTCAAG,0.0717
25,AGTCTAAT,0.00604

row,Sequence,PBM E-score
1,GGGCCCCA,-0.146
2,GCAATAAC,0.0195
3,AGTAGACG,-0.0195
4,CGTGAAAC,0.364
5,ATAAAAGA,0.0538
6,AACAATAG,0.0913
7,CGTTTTCA,0.132
8,GTCACTAA,0.0793
9,ATGTTTGG,0.151
10,CCAGGCTC,-0.124
11,GATTCGAC,0.12
12,GAAAGCTC,-0.201
13,ATTTTGTA,0.16
14,AACGAAAG,0.0635
15,GGAGGGCA,0.0377
16,TTTAAAAA,0.184
17,AGGCCATA,-0.245
18,CCCTGTTA,0.279
19,AAAAAATT,0.197
